We go through 101 compounds from ChEMBL document CHEMBL3988442, “University of Dundee, Small-Polar-MMV Screening Library” (2021).

Among all 48,000 compounds or so, about 13,000 (27%) showed an effect of 50% or more. This is one part of the list.

The subject of the assay is Wolbachia pipientis. Nature of the assay: Anti-Wolbachia Cell-Based Screen. It is filed as functional. On the set-up: scale not given: in the data most compounds retested in dose-response had high values. The note with it: 5 µM.
As for `O=C(c1cnc(-c2noc3cc(N4CCCC4)ccc23)s1)N1CCCC1`, the “Percent Effect” value worked out at 0.8579%.

In the case of `Cc1cc(C(=O)N2CCc3ncc(CN4CCCC4)n3CC2)no1.O=C(O)C(F)(F)F`, the “Percent Effect” value turned out to be -20%.

As to `Clc1snnc1CN1CCOC(CNc2cccnn2)C1` (stereo unspecified), the “Percent Effect” value is -2.392%.

For the compound `O=C(O)C(F)(F)F.c1csc(CN2C[C@H](OCC3CCOCC3)[C@H]3COC[C@H]32)n1`, the “Percent Effect” value turned out to be 78.63%.

As for `CCc1cc(N2CCC(N[C@@H]3CS(=O)(=O)C[C@H]3O)CC2)nc(N(C)C)n1`, the “Percent Effect” value stood at -8.378%.

On to `CCc1nc(-c2noc3ccc(C(=O)N(C)CCOC)cc23)co1`, for which the “Percent Effect” value is recorded as 2.681%.

For the compound `NC(=O)N1CCCC(C(=O)NCCOc2ccc(F)c(F)c2)C1` (stereo unspecified), the “Percent Effect” value came to -0.02905%.

Turning to `CCCN1CCN(Cc2cccc(OC(C)C)c2)[C@H]2CS(=O)(=O)C[C@H]21`, the “Percent Effect” value is -22.43%.

As for `CNCC[C@H]1CC(C)(C)Oc2ccc(OC)cc21`, the “Percent Effect” value is 108.6%.

For `CN(C)C1CCN(C(=O)c2ccnn2-c2ccc3ccccn23)CC1.O=C(O)C(F)(F)F`, the “Percent Effect” value was 64.37%.

Turning to `COc1c(CNCc2ccc(N3CCOCC3)cc2)c(C)nn1C`, the “Percent Effect” value is given as -35.64%.

In the case of `Cc1ccccc1N1CCCN(CC2(O)CCCNC2)CC1` (stereo unspecified), the “Percent Effect” value was -10.43%.

With `COCCN1Cc2ccccc2C2(CCN(C(=O)c3ccco3)CC2)C1`, the “Percent Effect” value came to 91.37%.

`CN1CSC[C@H]1C(=O)N1CCN(Cc2cccc(F)c2)CC1`: the “Percent Effect” value came to -1.728%.

With `Cc1occc1-c1nc(-c2cccc(CN3CCOCC3)c2)no1`, the “Percent Effect” value was 0.4297%.

For `O=C1NC[C@@]2(C(=O)O)CN(Cc3ccc(Oc4ccccc4)cc3)C[C@@H]12`, the “Percent Effect” value is 22.58%.

Regarding `O=C(Cn1nc2ccccc2n1)N1CCCC(O)(CN2CCCC2)C1` (stereo unspecified), the “Percent Effect” value is reported as -26.39%.

As to `FC(F)(F)Oc1ccc(-c2c[nH]c([C@@H]3COCCN3)n2)cc1`, the “Percent Effect” value is recorded as -3.996%.

Consider `COc1ccccc1CCC(=O)N1C[C@H](c2ccccc2)[C@@H](N)C1`, for which the “Percent Effect” value is given as -7.051%.

As for `CC(O)CN1CCN(Cc2coc(-c3ccc(Cl)cc3)n2)CC1` (stereo unspecified), the “Percent Effect” value was determined as 105.9%.

For `CC(C)OCc1ccccc1CNC(=O)C(C)S(=O)(=O)C(C)C` (stereo unspecified), the “Percent Effect” value came out at 93.94%.

As to `CCc1sc(-c2nnc(CNC(C)Cn3cc(C)cn3)o2)cc1C` (stereo unspecified), the “Percent Effect” value is -3.595%.

As for `c1ccc2c(N3CCOCC3)cnnc2c1`, the “Percent Effect” value amounted to 28.28%.

As for `Cc1ncnc(N2CCCN(c3nc4ccccc4s3)CC2)c1C`, the “Percent Effect” value was -5.721%.

Consider `Cc1ccc(OC2(C(=O)N(C)Cc3ccoc3)CCNCC2)cc1`, for which the “Percent Effect” value was found to be -12.66%.

Regarding `COc1ccc(NC(=O)C2CC(=O)N(C)C2)cn1` (stereo unspecified), the “Percent Effect” value amounted to 112.1%.

As for `COc1ccc(CNC[C@@]2(COc3cccnc3)C[C@@H](O)[C@@H](O)C2)cc1.Cl`, the “Percent Effect” value was -5.616%.

As for `COc1c(CNC2CCCc3ccccc32)c(C)nn1C` (stereo unspecified), the “Percent Effect” value was -3.62%.

Consider `Cc1cc(S(=O)(=O)NC(C)(C)CN)c(F)cc1F.Cl`, for which the “Percent Effect” value worked out at 112.3%.

As to `O=C(CC1CC1)N1CCN(Cc2cccnc2)c2ncccc2C1.O=C(O)C(F)(F)F.O=C(O)C(F)(F)F`, the “Percent Effect” value amounted to 108.8%.

Regarding `Cc1nnsc1CN1C[C@H]2CC[C@@H]1CN(Cc1ccccc1)C2`, the “Percent Effect” value is given as 2.749%.

With `CN(Cc1nc(-c2ccccc2)no1)C(=O)CNS(C)(=O)=O`, the “Percent Effect” value is -1.951%.

As to `CN(C(=O)CNC(=O)CC(C)(C)C)C1CCN(c2ccccn2)CC1`, the “Percent Effect” value is 12.99%.

For `O=c1n(CCSCc2ccccc2Cl)nc2ccccn12`, the “Percent Effect” value is 6.647%.

Regarding `CN(CCN(C)S(=O)(=O)CC1CCOCC1)c1ccccc1`, the “Percent Effect” value is on record as -10.63%.

For the compound `CC(C(=O)N1CCCC1)S(=O)(=O)Cc1noc(C(C)(C)C)n1` (stereo unspecified), the “Percent Effect” value is -6.108%.

As for `CCN(C(=O)CNc1cc(C)c(F)cc1C(N)=O)C1CC1`, the “Percent Effect” value amounted to -0.2217%.

Take `CC(C)N1CCOC(CC(=O)N2CCCN(Cc3cccs3)CC2)C1` (stereo unspecified): the “Percent Effect” value was 115.9%.

For `Cc1cnn(CC(=O)N2CCCN(c3ncccc3C#N)CC2)c1`, the “Percent Effect” value was found to be 99.25%.

With `CC(C)NC(=O)COc1cccc(-c2nc(C(C)C)no2)c1`, the “Percent Effect” value is listed as 105.1%.

In the case of `CNC(=O)CN(C)c1cncc(OCc2ccccc2)n1`, the “Percent Effect” value is -7.002%.

Consider `Cc1noc(-c2ccc(N3CCCC(C(=O)N4CCSCC4)C3)nc2)n1` (stereo unspecified), for which the “Percent Effect” value is -16.11%.

For the compound `CC(C)NC(=O)N1CC(=O)c2sc(NC3CCCCC3)nc2C1`, the “Percent Effect” value was 121.6%.

As to `C=Cc1ccc(C(=O)N2CCCC(Nc3ccc(F)c(F)c3)C2)cc1` (stereo unspecified), the “Percent Effect” value is -24.37%.

For the compound `Cc1nn(C)c(N2CCOCC2)c1CNCc1ccc(N(C)C)nc1`, the “Percent Effect” value was 80.75%.

As for `CN1CCCN(C(=O)c2nc3c(o2)CN(C(=O)c2cccnc2)C3)CC1.O=C(O)C(F)(F)F.O=C(O)C(F)(F)F`, the “Percent Effect” value turned out to be -2.795%.

In the case of `COc1cccc(CN2CCCC2c2c(C)nn(C)c2C)c1` (stereo unspecified), the “Percent Effect” value is 0.6284%.

Take `O=C(NCCOc1ncc(Cl)cc1Cl)c1ccncc1`: the “Percent Effect” value is -15.07%.

Take `Cc1ccsc1C(=O)NC(C)c1ccc2c(c1)CCC(=O)N2` (stereo unspecified): the “Percent Effect” value is -2.921%.

With `O=C(C1CCC1)N1CCOc2cccc(F)c21`, the “Percent Effect” value amounted to -0.5451%.

As for `CNS(=O)(=O)CC(=O)N1CC2(CCCC2)c2c(F)cccc21`, the “Percent Effect” value worked out at -10.56%.

As for `Cc1c[nH]nc1C1CCCN1Cc1nccn1C.O=CO` (stereo unspecified), the “Percent Effect” value worked out at 95.89%.

As to `CCc1nc(CN(C)C(=O)NC(C)c2cccc(NC(C)=O)c2)cs1` (stereo unspecified), the “Percent Effect” value is 4.996%.

`Cc1nc(C)n(C2CCCN(C(=O)c3ccc(F)cc3F)C2)n1` (stereo unspecified): the “Percent Effect” value amounted to 4.826%.

`CCc1cc(CN(C)Cc2nc(-c3ccc(OC)cc3F)oc2C)on1`: the “Percent Effect” value was -9.467%.

For the compound `Cc1ccc(-c2ccnc(N[C@H]3COC[C@@H]3N3CCCC3)n2)c(C)n1`, the “Percent Effect” value was -11.11%.

Regarding `COc1ccc(C(C#N)NC(=O)CC2=CCCCC2)c(OC)c1` (stereo unspecified), the “Percent Effect” value is on record as -6.467%.

Take `Cc1ccc(S(=O)(=O)N2CC[C@@H]3C[C@H](NC(=O)c4ccncc4)[C@@H]32)cc1`: the “Percent Effect” value is 124.2%.

For the compound `CC(Cc1cccc(F)c1)C(=O)NS(=O)(=O)c1cnn(C)c1` (stereo unspecified), the “Percent Effect” value is reported as -18.57%.

For the compound `Cn1ncc2c(=O)[nH]c(CN3CCCc4cc(F)cc(F)c43)nc21`, the “Percent Effect” value is -18.5%.

As for `O=C(O)C(F)(F)F.O=C(O)C(F)(F)F.c1csc(CN2CCCn3cnc(CN4CCCC4)c3C2)c1`, the “Percent Effect” value was -7.451%.

Consider `Cc1nc(N2CCCC2)ncc1-c1cc(O)nc(N2CCCC2)n1`, for which the “Percent Effect” value is listed as 3.993%.

In the case of `Cc1ccc(F)c2c1CCCN2CC(=O)NC1CCS(=O)(=O)C1` (stereo unspecified), the “Percent Effect” value was 90.32%.

In the case of `CCc1cnc2c(c1NCc1cccc(OC)c1)c(=O)n(C)c(=O)n2C`, the “Percent Effect” value was -3.77%.

Turning to `CCc1ncc(C(=O)N2CCn3c(CC)nnc3C2)s1`, the “Percent Effect” value came out at -2.408%.

Turning to `Cc1ccc(S(=O)(=O)NC(=O)CCOCC(C)C)s1`, the “Percent Effect” value was found to be 14.43%.

On to `Cn1nc(CN2CCC(c3ccncc3)CC2)c2c(Cl)cccc21`, for which the “Percent Effect” value is reported as -3.245%.

Turning to `Cc1ccc(-c2ccnc(N(C)CC3CCCO3)n2)c(C)n1` (stereo unspecified), the “Percent Effect” value is on record as 111.2%.

As for `O=C(c1cc(C2CC2)on1)N1CCCC(n2cncn2)C1` (stereo unspecified), the “Percent Effect” value was 7.01%.

For the compound `CCn1c(SC)nnc1C1CCN(C(=O)N2CCCC2)CC1`, the “Percent Effect” value is recorded as 139.7%.

On to `CC(C)N1CCC(NC(=O)NCc2ccccc2)CC1`, for which the “Percent Effect” value worked out at 1.205%.

With `Cc1csc(CCNC(=O)C2CCCN(C3CCOCC3)C2)n1` (stereo unspecified), the “Percent Effect” value is on record as -10.65%.

On to `CCc1nc(CN2CCCC(NCc3cc(C)no3)C2)no1` (stereo unspecified), for which the “Percent Effect” value is 2.816%.

On to `Cc1cnc2c(C(=O)N(C)Cc3cc(C4CC4)[nH]n3)cnn2c1`, for which the “Percent Effect” value came out at 88.43%.

With `CN(C)C(=O)N1CCN(C(=O)c2ccc(Cl)cc2)CC2(CNC(=O)C2)C1` (stereo unspecified), the “Percent Effect” value is -1.625%.

`COc1cc(F)ccc1N1CCN(Cc2nnc(C3CC3)o2)CC1`: the “Percent Effect” value is reported as -5.388%.

Regarding `Cc1cc(CN(C)C(=O)CN2CC3(CCNCC3)OC2=O)n(C)n1`, the “Percent Effect” value stood at -5.459%.

Consider `Cc1ncnc2c1CCN(Cc1ccc3c(c1)OCO3)CC2.O=C(O)C(F)(F)F`, for which the “Percent Effect” value is on record as -11%.

`Cc1nc(C)n(CC2CCCN(Cc3cccc(C#N)c3)C2)n1` (stereo unspecified): the “Percent Effect” value is on record as -5.879%.

Regarding `COCC(=O)N1CCC(O)(CN2CCN(c3ccccc3)CC2)C1` (stereo unspecified), the “Percent Effect” value amounted to 93.8%.

Consider `CCN(CC)C(=O)c1cccc(Cn2nc(C)cc2C)c1`, for which the “Percent Effect” value is listed as -2.548%.

Turning to `CCNC(=O)CCC(=O)Nc1nc(C)c(Cc2ccc(F)cc2)s1`, the “Percent Effect” value is -19.82%.

Consider `COc1ccc(Oc2ncccc2C(F)(F)F)cc1CN1CCCC1`, for which the “Percent Effect” value was 21.25%.

Turning to `Cc1ccc(C(C)NC(=O)N2CCN(S(C)(=O)=O)CC2)o1` (stereo unspecified), the “Percent Effect” value is on record as 16.96%.

With `O=C1CN(CCCNS(=O)(=O)c2cccc(C(=O)NC3CC3)c2)CCN1`, the “Percent Effect” value was -1.221%.

Consider `CCCc1nc(C)c(C(=O)NCC2CCN(C3CC3)C2)s1` (stereo unspecified), for which the “Percent Effect” value is on record as 9.564%.

For the compound `CCc1nc(NS(=O)(=O)c2ccc(C)cc2Cl)no1`, the “Percent Effect” value stood at -7.333%.

For the compound `COc1c(F)cc(CN2CCC3(CC2)C(C(=O)O)CC(=O)N3C)cc1Cl` (stereo unspecified), the “Percent Effect” value is 5.354%.

Turning to `O=C1CCCc2cc(S(=O)(=O)NCc3ccccn3)ccc2N1`, the “Percent Effect” value was -1.258%.

As for `O=C1N[C@H]2OCCC[C@H]2[C@H](c2ccc(C(=O)O)cc2)N1`, the “Percent Effect” value amounted to 126.1%.

`Cn1ncnc1CNc1ccc2c(c1)N(C(=O)OC(C)(C)C)CCC2`: the “Percent Effect” value is given as 21.04%.

`Cc1ncc2c(n1)CN(CC(=O)Nc1ccncc1)CC2`: the “Percent Effect” value is 3.82%.

As for `CC(C)(C)n1ncc2c1NC(=O)CC2c1ccccc1` (stereo unspecified), the “Percent Effect” value is 1.075%.

On to `Cc1ccc(N2CC[C@H]3O[C@H](C(=O)N4CCCCO4)CC[C@H]32)nn1.O=C(O)C(F)(F)F`, for which the “Percent Effect” value is reported as 105.7%.

In the case of `CC1(C)Cc2nc(C(C)(C)C)ncc2C(NC(=O)CN)C1` (stereo unspecified), the “Percent Effect” value was 108.4%.

In the case of `CC(=O)NCc1noc2c1CN(Cc1cccs1)CC2`, the “Percent Effect” value stood at -5.877%.

For `CNc1cc(C(=O)N2CCC3(CC2)Nc2ccccc2NC3=O)ccn1`, the “Percent Effect” value was 27.99%.

On to `COc1ccc2c(c1)CCCC2CC(=O)NCC(=O)O` (stereo unspecified), for which the “Percent Effect” value is given as -14.49%.

In the case of `CC(C)C(=O)N1Cc2ccccc2CC2(CCCCN2C)C1` (stereo unspecified), the “Percent Effect” value came out at 96.75%.

Consider `Cc1sc2nc(C(F)(F)F)nc(N3CCN(C)CC3)c2c1C`, for which the “Percent Effect” value is listed as 8.571%.

Consider `CO[C@H]1CCN(c2nnc(C)s2)C[C@@H]1Cc1ccccc1.O=C(O)C(F)(F)F`, for which the “Percent Effect” value is listed as 94.02%.
